Measured values as given in PubChem BioAssay (Tox21).
Where “and” joins values, the source holds several entries; their conditions need not be identical. Equal values may be shown once. Inconclusive results are not listed. Calls of active or inactive are those of the source. Unless noted, the call rests on the fitted dose curve; in most records, active means well fitted curve in the direction sought with a large enough effect in the repeat runs; inconclusive means weak or mixed curves; inactive means no such curve, though single readings can be large; an effect the other way counts as inactive or inconclusive.

What was measured:
[1] = Human pregnane X receptor (PXR) small molecule agonists, qHTS cell viability counter screen (AID 1346977); further: nearly all actives have a fitted effect of over 50% in size; further: potency means the concentration at half of the fitted maximal effect
Outline: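 After a 5hr pre-incubation, PXR-Luc HepG2 cells received compounds plus positive control in DMSO and were kept 24hr at 37C. Cell viability was quantified by fluorescence from CellTiter-Fluor added for the final hour.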

[2] = Caspase-3/7 induction in HepG2 cells by small molecules, qHTS assay (AID 1346978); further: nearly all actives have a fitted effect of over 15% in size
Outline: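 Wild-type HepG2 cells (2,000/well) were settled 5 h at 37 C, 5% CO2, then exposed to compounds in DMSO for 17 h. Caspase-3/7 activity was read by luminescence 30 min after adding Caspase-Glo 3/7 reagent at room temperature.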

[3] = Caspase-3/7 induction in CHO-K1 cells by small molecules, qHTS cell viability counter screen (AID 1346979); further: nearly all actives have a fitted effect of over 35% in size; further: potency means the concentration at half of the fitted maximal effect
Outline: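 Multiplexed with Caspase-Glo 3/7 in CHO-K1 cells, this counter screen added CellTiter-Fluor after 16hr of compound exposure and recorded fluorescence 1hr later.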

[4] = Caspase-3/7 induction in CHO-K1 cells by small molecules, qHTS assay (AID 1346980); further: nearly all actives have a fitted effect of over 15% in size
Outline: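 Wild-type cells were seeded at 1,500 per well and settled 5 hr at 37 C, 5% CO2, then exposed to DMSO-dissolved compounds for 17 hr. Caspase-Glo 3/7 reagent was added, and luminescence was read after 30min at room temperature.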

[5] = Caspase-3/7 induction in HepG2 cells by small molecules, qHTS cell viability counter screen (AID 1346981); further: nearly all actives have a fitted effect of over 30% in size; further: potency means the concentration at half of the fitted maximal effect; on activity change, negative = cytotoxicity: series mostly up to about 92 µM
Outline: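 HepG2, WT, 2,000 cells/well; 5 hr pre-incubation 37 C/5% CO2; compound pin-transferred from DMSO; 16 hr exposure; CellTiter-Fluor, 1 hr; fluorescence read.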

[6] = biological target: Nuclear receptor subfamily 1 group I member 2 (Homo sapiens) (UniProt O75469); experiment: Human pregnane X receptor (PXR) small molecule agonists, qHTS assay (AID 1346982); further: nearly all actives have a fitted effect of over 35% in size; further: potency means the concentration at half of the fitted maximal effect
Sequence of Nuclear receptor subfamily 1 group I member 2 (Homo sapiens) (O75469 whole entry, looked up): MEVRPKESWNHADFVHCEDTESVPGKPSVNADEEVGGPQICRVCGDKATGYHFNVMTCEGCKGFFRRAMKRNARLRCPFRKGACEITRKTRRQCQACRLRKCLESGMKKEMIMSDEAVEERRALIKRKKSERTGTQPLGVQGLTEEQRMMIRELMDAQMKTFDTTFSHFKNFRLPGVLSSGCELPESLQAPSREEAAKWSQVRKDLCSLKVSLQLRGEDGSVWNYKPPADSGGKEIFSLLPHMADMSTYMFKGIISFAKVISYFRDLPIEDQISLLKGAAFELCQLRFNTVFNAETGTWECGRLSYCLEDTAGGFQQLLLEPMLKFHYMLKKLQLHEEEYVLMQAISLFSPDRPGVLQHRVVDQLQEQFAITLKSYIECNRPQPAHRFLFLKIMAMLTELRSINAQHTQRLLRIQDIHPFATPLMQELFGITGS
Outline: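 Luciferase signal from ONE-Glo (30 min, room temperature) measured activation of hPXR-driven CYP3A4 reporter expression in PXR-Luc HepG2 cells treated with compounds for 24 hr at 37 C.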

[7] = biological target: Acetylcholinesterase (Homo sapiens) (UniProt P22303); experiment: Acetylcholinesterase (AChE) small molecule antagonists: colormetric cell-based qHTS assay (AID 1347395; calls by dose curve; further: nearly all actives have a fitted effect of over 30% in size)
Sequence of Acetylcholinesterase (Homo sapiens) (P22303 whole entry, looked up): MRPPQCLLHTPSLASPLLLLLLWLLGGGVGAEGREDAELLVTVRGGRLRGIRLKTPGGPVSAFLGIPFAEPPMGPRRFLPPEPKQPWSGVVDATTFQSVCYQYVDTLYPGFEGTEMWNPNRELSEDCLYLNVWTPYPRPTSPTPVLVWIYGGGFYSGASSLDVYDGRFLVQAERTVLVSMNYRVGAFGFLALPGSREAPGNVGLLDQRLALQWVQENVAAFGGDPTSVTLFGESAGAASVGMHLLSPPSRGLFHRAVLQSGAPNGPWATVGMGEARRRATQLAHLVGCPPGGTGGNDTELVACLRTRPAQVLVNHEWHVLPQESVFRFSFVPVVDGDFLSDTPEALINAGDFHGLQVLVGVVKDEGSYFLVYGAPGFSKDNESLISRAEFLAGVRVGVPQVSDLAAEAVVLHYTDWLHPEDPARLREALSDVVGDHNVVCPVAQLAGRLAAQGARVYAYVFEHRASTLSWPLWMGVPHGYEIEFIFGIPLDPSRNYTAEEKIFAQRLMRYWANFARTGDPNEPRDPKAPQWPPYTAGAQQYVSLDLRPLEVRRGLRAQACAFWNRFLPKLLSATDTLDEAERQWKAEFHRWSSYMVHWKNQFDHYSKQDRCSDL
Outline: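 In this cell-based qHTS, attached SH-SY5Y cells were treated with test chemicals for 30 min, after which acetylthiocholine hydrolysis was followed by DTNB colour development over 90 min at 37 C.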

[8] = biological target: Nuclear receptor subfamily 1 group I member 2 (Homo sapiens) (UniProt O75469); experiment: CYP3A4 induction through human pregnane X receptor (PXR) by small molecules, qHTS assay (AID 1346984); further: nearly all actives have a fitted effect of over 40% in size
Outline: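 Luminescence readout: luciferase signal after One-Glo (30 min, room temperature), following 3 h at 37C with 3uM final Luciferin-IPA P450 substrate. Cells were DPX-2 (HepG2, PXR/CYP3A4-luc co-transfected) dosed for 24 h.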

[9] = biological target: Nuclear receptor subfamily 1 group I member 2 (Homo sapiens) (UniProt O75469); experiment: Human pregnane X receptor (PXR) activation by small molecules, qHTS assay (AID 1346985); further: nearly all actives have a fitted effect of over 40% in size
Outline: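 DPX-2 cells (HepG2 co-transfected with a PXR response element and a CYP3A4-promoter luciferase construct) were seeded at 2,000 per well, rested 5 hr at 37C, then exposed to DMSO-dissolved compounds for 24 hr. Activation was read as luciferase luminescence.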

[10] = biological target: Nuclear receptor subfamily 1 group I member 2 (Rattus norvegicus) (UniProt Q9R1A7); experiment: Rat pregnane X receptor (rPXR) activation by small molecules, qHTS assay (AID 1346983); details: rPXR luciferase reporter cells, One-Glo luminescence, 24 h; active compounds read high; further: nearly all actives have a fitted effect of over 20% in size
Sequence of Nuclear receptor subfamily 1 group I member 2 (Rattus norvegicus) (Q9R1A7 whole entry, looked up): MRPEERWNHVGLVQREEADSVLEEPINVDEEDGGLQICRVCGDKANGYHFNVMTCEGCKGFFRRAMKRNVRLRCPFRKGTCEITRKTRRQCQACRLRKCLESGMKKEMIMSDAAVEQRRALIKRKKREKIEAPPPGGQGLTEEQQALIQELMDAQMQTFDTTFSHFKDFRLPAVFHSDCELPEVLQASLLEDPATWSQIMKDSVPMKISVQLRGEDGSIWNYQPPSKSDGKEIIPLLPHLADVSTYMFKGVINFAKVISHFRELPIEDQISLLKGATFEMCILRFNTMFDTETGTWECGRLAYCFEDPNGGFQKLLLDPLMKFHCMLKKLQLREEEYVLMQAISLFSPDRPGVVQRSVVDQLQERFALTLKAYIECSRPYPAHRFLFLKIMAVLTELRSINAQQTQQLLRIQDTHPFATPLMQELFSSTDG
Outline: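 Cell-based rPXR luciferase reporter assay, 2,000 cells per well, rested 5hr at 37 C before compound addition in DMSO, then 24 hr at 37 C. One-Glo reagent was added and luminescence read after 30 min at room temperature.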
On the % scale 0 is the no-effect control and ±100 the full control effect.

CON(C)C(=O)Nc1ccc(Cl)cc1
active: Potency [6] 48.6 µM
inactive: Potency [1] | Potency [2] | Potency [3] | Potency [4] | Potency [5] | Potency [7]

COC(=O)Cc1ccccc1
inactive: Potency [1] | Potency [2] | Potency [3] | Potency [4] | Potency [5] | Potency [6] | Potency [7]

CCCCCBr
inactive: Potency [1] | Potency [2] | Potency [3] | Potency [4] | Potency [5] | Potency [6] | Potency [7]

CCC(C)(C)O
inactive: Potency [1] | Potency [2] | Potency [3] | Potency [4] | Potency [5] | Potency [6] | Potency [7]

Cc1ccccc1
inactive: Potency [1] | Potency [2] | Potency [3] | Potency [4] | Potency [5] | Potency [6] | outcome [8] | Potency [9] | Potency [7]

CCCCCCCCCCCCN=C(N)N
inactive: activity change, negative = cytotoxicity [1] 1.51% [at 3.27 µM] | caspase activation [2] -1.34% [at 3.27 µM] | activity change, negative = cytotoxicity [3] -4.73% [at 3.27 µM] | caspase-3/7 activation [4] -1.72% [at 3.27 µM] | activity change, negative = cytotoxicity [5] -9.99% [at 3.27 µM] | activation [6] 13.3% [at 3.27 µM] | activity, negative = inhibition [7] -5.91% [at 4.07 µM]

C=CC(C)(CCC=C(C)C)OC(=O)c1ccccc1N (configuration not stated)
inactive: Potency [1] | Potency [2] | Potency [3] | Potency [4] | Potency [5]

C1CS1
inactive: Potency [1] | Potency [2] | Potency [3] | Potency [4] | Potency [5] | Potency [6] | Potency [7]

CC1(C)CC(=O)CC(C)(C)N1[O]
inactive: Potency [1] | Potency [2] | Potency [3] | Potency [4] | Potency [5] | Potency [6] | Potency [7]

CC(C)(C)NCC(O)c1ccccc1Cl (configuration not stated)
inactive: Potency [1] | Potency [2] | Potency [3] | Potency [4] | Potency [5] | Potency [6] | max activation [10] -2.03% | outcome [8] | Potency [9] | Potency [7]

C[C@H]1O[C@H](OC2[C@@H](O)[C@@H](O)C(O)[C@H](O)[C@H]2O)[C@@H](N)C[C@@H]1N=C(N)C(=O)O (some centres not stated)
inactive: Potency [1] | Potency [2] | Potency [3] | Potency [4] | Potency [5] | Potency [6] | Potency [7]

CCCCCCCCCCCCCCCl
active: Potency [6] 61.4 µM
inactive: Potency [1] | Potency [2] | Potency [3] | Potency [4] | Potency [5] | Potency [7]

CCOC(=O)c1cncn1C(C)c1ccccc1 (configuration not stated)
active: Potency [6] 26.6 µM
inactive: Potency [1] | Potency [2] | Potency [3] | Potency [4] | Potency [5] | max activation [10] 0.791% | outcome [8] | Potency [7]

c1ccc2c(c1)sc1ccccc12
inactive: Potency [1] | Potency [2] | Potency [3] | Potency [4] | Potency [5] | Potency [6] | max activation [10] -3.19% | outcome [8] | Potency [9] | Potency [7]

CCC1(CCC(C)C)C(=O)NC(=O)NC1=O
inactive: Potency [1] | Potency [2] | Potency [3] | Potency [4] | Potency [5] | Potency [6] | Potency [7]

OCC1CO1 (configuration not stated)
inactive: Potency [1] | Potency [2] | Potency [3] | Potency [4] | Potency [5] | Potency [6] | Potency [7]

NC(=S)c1c(Cl)cccc1Cl
inactive: Potency [1] | Potency [2] | Potency [3] | Potency [4] | Potency [5] | Potency [6] | Potency [7]

CCCBr
inactive: Potency [1] | Potency [2] | Potency [3] | Potency [4] | Potency [5] | Potency [6] | Potency [7]

NNCCO
inactive: Potency [1] | Potency [2] | Potency [3] | Potency [4] | Potency [5] | Potency [6] | Potency [7]

C=CCOCC1CO1 (configuration not stated)
inactive: Potency [1] | Potency [2] | Potency [3] | Potency [4] | Potency [5] | Potency [6] | Potency [7]

Cc1cccc(C)c1NC1=NCCCS1
inactive: Potency [1] | Potency [2] | Potency [3] | Potency [4] | Potency [5] | Potency [6] | Potency [7]

Nc1ccc2c(c1)Cc1ccccc1-2
active: Potency [6] 27.1 µM
inactive: Potency [1] | Potency [2] | Potency [3] | Potency [4] | Potency [5] | Potency [7]

COc1ccc(C(O)(c2cncnc2)C2CC2)cc1 (configuration not stated)
inactive: Potency [1] | Potency [2] | Potency [3] | Potency [4] | Potency [5] | Potency [6] | Potency [7]

CCC1(C2=NCCN2)Cc2ccccc2O1 (configuration not stated)
inactive: Potency [1] | Potency [2] | Potency [3] | Potency [4] | Potency [5] | Potency [6] | Potency [7]

Nc1cccc2ccccc12
active: Potency [6] 48.9 µM and 61.1 µM
inactive: Potency [1] | Potency [2] | Potency [3] | Potency [4] | Potency [5] | Potency [7]

O=S(=O)(c1ccccc1)c1ccccc1
inactive: Potency [1] | Potency [2] | Potency [3] | Potency [4] | Potency [5] | Potency [6] | Potency [7]

CCCCNC(=O)OCC#CI
inactive: Potency [2] | Potency [4] | Potency [6] | Potency [7]
active: Potency [1] 35.5 µM and 27.3 µM | Potency [3] 30.5 µM and 27.3 µM | Potency [5] 48.3 µM and 61.1 µM
